Measured values from PubChem BioAssay AID1508600 (Functional Genomics Laboratory (NCATS/FGL), 2020).
Screen size: about 53,000 sequences; about 3,700 (7%) were called active.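 The calls were made as follows: active = gene knockdowns whose robust z-score for IL-1 alpha signal is at least 2 or at most -2, so actives lie on both sides; inactive = the rest.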 Shown is part of a subset that was picked to be rich in actives.

Assay: Components of the Cytosolic LPS Sensing Pathway: Gene Identification via Genome-wide siRNA Screen;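 also: robust z of the log signal after scaling to non-targeting control siRNA wells of the plate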
Details: RAW264.7 macrophages, IL-1a HTRF, actives lie on both sides, screened at 100 nM (by protocol), cells primed 5 h with Pam3CSK4 first
Procedure, shortened: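 Supernatant IL-1a by HTRF from RAW264.7 cells primed with Pam3CSK4 (5 hours) and transfected with LipidA (24 hour) after 48h siRNA knockdown at 100 nM; cell viability checked with CellTiter-Glo.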

z-score, inactive:
GGCAAAAAGGCAGUAGCCATT against Ncl 0.644
GGAAUGCUACAACUCAAAATT against Ptk2 -0.861
GGCCUUGUUUUUAAGUAAATT against Atp12a -0.178
GCUGCUCAAGUUGUGGUGATT against Sord 1.56
GGACCAUGUGAUAAUAUCGTT against Als2 -0.599
GGAUAACCUAAUGUAGAUATT against Nphs2 -0.0675
GCUACUUGUUGAGACCCAATT against Esr1 -0.616
CCUGCUUACCAAAGAAUCCTT against Klf11 -0.884
GGCUACCUUCUACCUAAGGTT against Cyp2g1 1.42
GGAGAAAUUUCUGAGAAGATT against Slc51a -1.24
GCAAGCACGGAGAACCAAUTT against Selenoi -0.212
GGACCCAGCAGUCAAGAUATT against 9930038B18Rik 0.0416
CCUGGUACAAGGAACCAGUTT against Zim1 0.285
UACUACAACCGCACAGUGATT against Tmc6 0.522
GCUGUUCUGCAAAACUGGATT against Rbpms -1.36
GGAAACGUGGGCAUGAUCATT against Olfr944 -0.239
GGAUCUCUGGGUCUGAAAATT against Ccz1 0.606
GGCCAUUGUUGAAAUGUACTT against Myh14 0.175
GGGACGUGUUAAAAAGGGCTT against Cldn5 0.0829
CCUGCUCAAACUUUUGUGGTT against Ephx4 0.928
GGAAGGCCCUAGAAAGGACTT against Gm5094 0.209
CCUAAGUACUGUAAGAAUATT against Mycn 0.506
GGCCUAGCAAUUCUUGAGCTT against Gm5087 -0.18
GAUAUUCCUGCUCACAGUGTT against Olfr1265 -1.04
GGCUGUUACAUUCUAUAUUTT against Kif5c -0.13
GGCCUACAUUUUAAUUCAGTT against Tmem132c -0.167
GCCUCUGGCAGAGAAAAGATT against 4930579K19Rik -1.78
CGUACUCCAACAACACUUUTT against Pdzd8 -0.503
GCCAUGUUAAAUUCUCUACTT against Poln 0.575
GGUACAUAUGUGAUGACCGTT against Cdh4 -0.289
GGAAGGAAACUACGAAGGUTT against Edn1 -0.534
GGGAACCGCUUAUAUGUCCTT against Tbx21 -0.195
GCUUGUUCAGGAAAUGAAATT against Tmcc3 -1.15
GGCUUCUUCAGAUCCUAAATT against Olfr554 -0.615
GCCCGUCCUGUUUGGAUUATT against Wdr53 0.501
GGUACCUUAAACUCAUGAATT against Ifnb1 0.773
CGGCUUCUUAGGAAACUCUTT against Olfr358 -0.369
GGUGACUCCAAGAAUGUGGTT against Wfdc1 -0.703
GGAGACCCACUACAUGACUTT against H2-M2 -0.982
GCAAAUUAAGCACUGUAAGTT against Dennd1b 0.379
GGAAGUCUGCCUGUUCUUGTT against Galnt10 0.744
GGACAUUGCCCACAUGACCTT against Rnf227 -0.15
GCCAAGGACUCAGUGAAUGTT against Iqsec2 -1.19
GGACAUCCAUUCAUGCUUUTT against Serpinb1b -0.529
GCUUAUUUCGCCUAUGUGGTT against Slc24a2 -1.11
GCCUCAUUUGCUUCACUGUTT against Cd163l1 0.148
GGCUCAGGACUUUGUCUACTT against Lhx4 -1.19
GGAAUCAUUGACGUAAUCATT against Chil3 1.99
GGAAACAACCAUCGAGGUUTT against Cyp4x1 -0.31
UCUACAGGACUAUUAGAUUTT against Wnt6 0.563
GCUCAGUAAUCGCUGUCUATT against Olfr91 -0.62
GCUCAUCGUGUUUUCAACCTT against Cbr3 -0.034
GGGAAAGGAUUUUUACAUUTT against Ctdsp1 1.83
GGAUGAUGAAGUCAAAUUUTT against Slc26a5 0.0656
GGUCAAAGGUGAAGAGAAATT against Chgb 1.43
GGCCGAUGCCAAAUUGGUATT against Olfm1 0.0323
GCAGUUGAUGAUAAUGUGATT against Pot1b -0.0269
GGCAUACAAAGCCCUCUAUTT against Kcnrg -0.457
CCUCUGUGAUUUCAUUCUUTT against Hhip -0.991
GGACUGUGCAACUUUGUGGTT against Timp3 -0.634
GGGCGUGAUUUAUUUCUACTT against Mfsd6l 1.45
CAUCCCAGAGUGUUGUCUUTT against Olfr1325 1.97
GGAAGUUUUUGAGAAUGGGTT against Ppp3cc -0.38
GCACUAUGACUACAAGAGUTT against Olfr1457 -0.965
GCACAACGACCUUUCCAGGTT against Chst12 -0.561
GGUUGUGAAUGUAAGUGAGTT against Entpd1 -0.787
CCAUUCUUAUUGUUGAGAATT against Nek9 -0.793
GCUCCAAAAGUCAAGACCGTT against Safb2 -0.482
CGCCCUUGGAGGUUAAUCATT against Nsg2 0.26
GAUACAGACCUUGCUCUUCTT against Olfr714 -0.421
GGUUGAAAAGUAUCAAAGATT against Pus7l -0.359
GGUGACAAACCGAUACUUGTT against Cope -0.966
GGACAAUGGUUCCUUGGAUTT against Cdc25c 0.981
CUUAGACCCAAUUCAAUUCTT against Zfp667 -0.0845
GGUGUACCAGCAUAGCUGUTT against Hps5 1.24
GGUGUUUACUUCCUCAGAATT against Slc9b2 -0.373
GGUCCUUUCCCAUAACCUGTT against Swap70 -0.922
CCUAGUAACUAUCUACCUCTT against Sval3 0.232
GGACACUAUAAGAAAGGAATT against Fnta 0.708
GGGAAACAAAUUGUUUGCATT against Dnaaf4 -0.461
GCCAAGACCUAUGAGUAUATT against Naaladl1 1.33
GGUGAUACGUAUUUUUUAGTT against Pan3 -1.09
GCUUUAUCCACAGGUGCCATT against Olfr1350 -1.9
CGGGUUCCCAGGAAUUAAGTT against Col4a6 0.304
GGUUUGCCUAUUUUUUCUUTT against Trmt10c 1.9
CCAGCCUUCAAUUGUGGUCTT against Scn1b 0.672
GGAAGAAAACGCAACUAUATT against Atp1b3 0.246
CCAACAAAAACGUACUUUGTT against 9530091C08Rik 1.24

z-score, active:
GGCUACAAGUUGGUAAUCUTT against Pnkp 3.36
CCACACCAUAACAACAUUCTT against Olfr800 -2.05
GGUAUAAAGAACUCUGUCATT against Cep78 -2.49
GGAACUGCCUGAAAAAAUGTT against Dcn -2.76
GGGCAGGGACAUUAGUCAUTT against Zfp106 2.88
GGAUGAAAUGAACCUAGAGTT against Sh3pxd2b -2.16
CGUUACCAUGAGAGUUAAUTT against Pcdhb19 3.83
GCACCUAGUUAAUGCUGCCTT against C2cd2 -2.15
GCAUUAAUUGCUUCUCUUATT against Nup155 -2.35
GGGAGCCAAUGAAAUCAAGTT against Hmbox1 3.31
GGCAAAGGAUCCAAGUUUGTT against Tmem123 2.81
GGUACCAUCCGGAAUACAATT against Zdhhc19 3.95
CCUAUCUCUUAGCAAAGAUTT against 2010003K11Rik 2.87
GGCUCAUUCCUCUUCUUCCTT against Serhl -3.08
GGUACUUUUACUCCCGAAGTT against Lgals3bp -2.05
GGGUUGAAAGAGCUUGCCATT against Vmn1r198 -2.56
CGCUGCCUAAACAAGAUUATT against Cacna1f 3.28
GGAUGAUGCCCGAAAGAACTT against Zfp536 -4.55
GGGCCAAGAUACCAAGAGUTT against Spout1 -2.71
